Results taken from PubChem BioAssay (NCATS).
Results filed as inconclusive are left out. Unless noted, calls follow the shape of the dose curve; as a rule, active = well fitted curve in either direction with a large enough effect (not every such curve was filed as active); inconclusive = small, poorly fitted or top-dose-only effect, or another doubt; inactive = flat fitted curve, though single readings scatter.

Assays:
[1] = AP1 Signaling Pathway (AID 357); details: ME-180 AP-1-bla reporter, EGF-induced, beta-lactamase ratio, 5 h; at 17.2 µM (top of the series) unless noted;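 also: ME-180 reporter cells stimulated with EGF at its EC50 level; % is scaled to controls: 0 for no effect and ±100 for the full control effect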
Outline: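 Modulation of EGF-driven AP-1 transcription was assessed with a beta-lactamase reporter in ME-180 cells. Compound and EC50 EGF were co-incubated 5 hours at 37 °C before 2.5-hour CCF4 loading at room temperature and dual-emission reading.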

[2] = NFAT Signaling Pathway (AID 444); details: Jurkat NFAT-bla M1, carbachol, beta-lactamase ratio, 5 h; at 17.2 µM (top of the series) unless noted;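 also: carbachol stimulus at about its EC50 of 1 µM final; % is scaled to controls: 0 for no effect and ±100 for the full control effect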
Outline: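 Read-out: CCF4 FRET ratio (460 nm/530 nm) after 1 h RT dye loading, used for %activity and AC50 from titration series. Cells: Jurkat NFAT-β-lactamase/M1 line, treated with compound plus 1 uM carbachol for 5 h, 37 °C.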

[3] = Stat Signaling Pathway (AID 446); details: ME-180 (cervical carcinoma) SIE beta-lactamase reporter, IL-6 stimulated, 5 h; at 17.2 µM (top of the series) unless noted;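 also: ME-180 cervical cancer cells given 40 pM IL-6 alongside compound; SIE-controlled beta-lactamase reporter measured as 460/530 nm FRET emission ratio; % is scaled to controls: 0 for no effect and ±100 for the full control effect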
Outline: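 FRET read-out (405 nm excitation, 460/530 nm emission) of a beta-lactamase reporter under a STAT-inducible element in ME-180 cervical carcinoma cells. Cells with compound receive 40 pM IL-6 for 5 h. Values are normalised to AC90 stimulation and AC90 JAK-inhibitor controls.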

[4] = target: Glucocorticoid receptor (Homo sapiens) (UniProt P04150); experiment: GR-GFP Redistribution (AID 450;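 active = compounds whose dose series gives a full or clear partial fitted curve of increased nuclear translocation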; also: potency is read from the fitted curve at half-maximal effect)
Chain of Glucocorticoid receptor (Homo sapiens) (P04150 whole entry, looked up): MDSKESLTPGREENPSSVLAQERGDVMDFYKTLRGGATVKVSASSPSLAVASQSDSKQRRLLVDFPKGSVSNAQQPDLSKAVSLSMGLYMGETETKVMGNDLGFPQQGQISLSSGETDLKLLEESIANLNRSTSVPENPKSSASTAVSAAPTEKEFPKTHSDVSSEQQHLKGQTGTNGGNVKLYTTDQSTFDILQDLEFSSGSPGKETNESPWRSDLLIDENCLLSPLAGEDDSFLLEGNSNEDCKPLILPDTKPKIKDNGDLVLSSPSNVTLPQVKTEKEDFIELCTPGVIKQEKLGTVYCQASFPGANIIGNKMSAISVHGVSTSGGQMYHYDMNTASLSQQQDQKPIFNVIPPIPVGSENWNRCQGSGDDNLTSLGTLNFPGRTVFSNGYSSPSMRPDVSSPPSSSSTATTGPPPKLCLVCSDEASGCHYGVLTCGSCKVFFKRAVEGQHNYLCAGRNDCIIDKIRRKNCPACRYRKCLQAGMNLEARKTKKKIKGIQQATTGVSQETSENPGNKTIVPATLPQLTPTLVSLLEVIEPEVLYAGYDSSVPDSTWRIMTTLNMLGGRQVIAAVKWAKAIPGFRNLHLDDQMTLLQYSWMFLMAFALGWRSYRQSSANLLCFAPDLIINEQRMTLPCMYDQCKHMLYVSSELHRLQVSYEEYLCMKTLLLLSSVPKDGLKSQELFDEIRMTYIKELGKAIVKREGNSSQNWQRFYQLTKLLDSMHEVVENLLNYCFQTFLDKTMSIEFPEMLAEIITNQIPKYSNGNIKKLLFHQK

CCCCOc1ccc(C)cc1CN(CCO)CCO
inactive: activity change, negative = inhibition [1] 27.9% | activity change, negative = inhibition [2] -9.6% | activity, negative = inhibition [3] 5.48% | Potency [4] > 20.6 µM

CCN1CCc2c(C#N)c(NCc3ccccc3)nc(N(CC)CC)c2C1
inactive: activity change, negative = inhibition [1] 2.07% | activity change, negative = inhibition [2] 1.29% | activity, negative = inhibition [3] 12.6% | Potency [4] > 20.6 µM

CC1(C)Cc2ccccc2-c2c1c(=O)n(-c1ccccc1)c1nnnn21
inactive: activity change, negative = inhibition [1] -13.7% | activity change, negative = inhibition [2] -24.9% | activity, negative = inhibition [3] 2.44% | Potency [4] > 20.6 µM

O=C(CCN1CCCCC1)Nc1cccc(Cl)c1
inactive: activity change, negative = inhibition [1] 7.3% | activity change, negative = inhibition [2] -23.2% | activity, negative = inhibition [3] -0.895% | Potency [4] > 20.6 µM

N#Cc1nc(COc2ccccc2)oc1N1CCCC1
inactive: activity change, negative = inhibition [1] -20.4% | activity change, negative = inhibition [2] 4.75% | activity, negative = inhibition [3] 0.032% | Potency [4] > 20.6 µM

COC(=O)CN(c1cc(OC)ccc1OC)S(=O)(=O)c1ccc(OC)c(OC)c1
inactive: activity change, negative = inhibition [1] -25.5% | activity change, negative = inhibition [2] 4.34% | activity, negative = inhibition [3] -5.92% | Potency [4] > 20.6 µM

CCc1nc(SCc2cccnc2)c(C#N)cc1C
inactive: activity change, negative = inhibition [1] -8.39% | activity change, negative = inhibition [2] -24.2% | activity, negative = inhibition [3] 0.873% | Potency [4] > 20.6 µM

CCOc1ccc(C2=Nn3c(nnc3-c3cccnc3)SC2)cc1
inactive: activity change, negative = inhibition [1] 3.18% | activity change, negative = inhibition [2] -2.85% | activity, negative = inhibition [3] -4.46% | Potency [4] > 20.6 µM

CCOC(=O)C1=C(C)N=C2SC(C)C(=O)N2C1c1cccc(F)c1 (stereo not given)
inactive: activity change, negative = inhibition [1] -17.6% | activity change, negative = inhibition [2] 7.16% | activity, negative = inhibition [3] 1.84% | Potency [4] > 20.6 µM

Cc1cc(=O)oc(C)c1C(=O)N1CCN(Cc2ccc3c(c2)OCO3)CC1
inactive: activity change, negative = inhibition [1] 6.44% | activity change, negative = inhibition [2] 17.1% | activity, negative = inhibition [3] 5.97% | Potency [4] > 20.6 µM

Brc1ccc(-c2cnnc(N3CCCC3)n2)cc1
inactive: activity change, negative = inhibition [1] -13.4% | activity change, negative = inhibition [2] 0.485% | activity, negative = inhibition [3] 6.79% | Potency [4] > 20.6 µM

CCc1nc(N2CCOCC2)c(C#N)c2c1CCCC2
inactive: activity change, negative = inhibition [1] -3.85% | activity change, negative = inhibition [2] -21.8% | activity, negative = inhibition [3] -7.54% | Potency [4] > 20.6 µM

CC(C)C(C(=O)Nc1ncn[nH]1)N1C(=O)c2ccccc2C1=O (stereo not given)
inactive: activity change, negative = inhibition [1] 21.4% | activity change, negative = inhibition [2] -9.04% | activity, negative = inhibition [3] -1.14% | Potency [4] > 20.6 µM

COc1cccc(OC)c1OCCN1CCN(C(=O)c2ccco2)CC1
inactive: activity change, negative = inhibition [1] 17.1% | activity change, negative = inhibition [2] -6.56% | activity, negative = inhibition [3] 11.8% | Potency [4] > 20.6 µM

CC1CN(C2CCN(S(=O)(=O)c3ccccc3)CC2)CC(C)O1 (stereo not given)
inactive: activity change, negative = inhibition [1] 2.07% | activity change, negative = inhibition [2] -20.4% | activity, negative = inhibition [3] 2.46% | Potency [4] > 20.6 µM

COC(=O)C(NC(C)=O)(Nc1ccc(Br)cc1)C(=O)OC
inactive: activity change, negative = inhibition [1] 8.16% | activity change, negative = inhibition [2] -1.04% | activity, negative = inhibition [3] 8.85% | Potency [4] > 20.6 µM

CCOC(=O)C1=C(c2ccccc2)NC(SCC(=O)Nc2ccccc2C)=C(C#N)C1c1ccco1 (stereo not given)
inactive: activity change, negative = inhibition [1] -1.47% | activity change, negative = inhibition [2] -6.28% | activity, negative = inhibition [3] -9.31% | Potency [4] > 20.6 µM

Cc1ccc2[nH]c(CCN(C)C)c(CC#N)c2c1
inactive: activity change, negative = inhibition [1] 12.9% | activity change, negative = inhibition [2] 8.6% | activity, negative = inhibition [3] 5.44% | Potency [4] > 20.6 µM

C/C(CC1(O)C(=O)N(Cc2ccccc2)c2ccccc21)=N\O (stereo not given)
inactive: activity change, negative = inhibition [1] 2.48% | activity change, negative = inhibition [2] 1.97% | activity, negative = inhibition [3] 3.88% | Potency [4] > 20.6 µM

Cn1nnnc1SCC(=O)NCC(=O)c1ccccc1
inactive: activity change, negative = inhibition [1] -2.72% | activity change, negative = inhibition [2] 2.64% | activity, negative = inhibition [3] 0.0289% | Potency [4] > 20.6 µM
